Assay [1] in a line: Viability qHTS for spleen associated tyrosine kinase inhibitor (SYKi) naive MV4-11 cells (AID 1963823). Note: nearly all actives have a fitted effect of over 40% in size. The procedure, abridged:
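qHTS, SYK inhibitor-naive MV4-11; 500 cells/well; 72 hr compound exposure, 37 C; CellTiter-Glo added, 10 min RT; luminescence read.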
For orientation: In qHTS, concentration-response curves come from the screen itself.

Assay [2] in a line: Viability qHTS for spleen associated tyrosine kinase inhibitor (SYKi) drug resistant MV4-11 cells (AID 1963824). Note: nearly all actives have a fitted effect of over 35% in size. A digest of the protocol:
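SYK-inhibitor-resistant MV4-11 AML cells were seeded at 500 per well onto compound and cultured 72 hours (37 °C, 5% CO2). CellTiter-Glo was then added, and after 10 min at room temperature, luminescence gave viability.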

Data on 24 molecules can be found in PubChem BioAssay (NCATS).

“And” between values parts separate entries of the source, which are not always exact repeats. Identical values can stand only once. Results filed as inconclusive are left out. A structure can be active in one record and inactive in another. The source made the active and inactive calls. Calls come from the whole dose curve; as a rule, active = well fitted cell-killing curve with a large enough effect; inconclusive = small, poorly fitted or top-dose-only effect, or effect the other way; inactive = no such curve, though single readings can be large or run the other way.
Potency is the fitted concentration of half-maximal effect.

As for `CC(C)=CC/C=C(\C)[C@H]1CC[C@]2(C)[C@@H]1[C@H](O)C[C@@H]1[C@@]3(C)CC[C@H](O)C(C)(C)[C@@H]3[C@@H](O[C@@H]3O[C@H](CO)[C@@H](O)[C@H](O)[C@H]3O)C[C@]12C`, the Potency result in assay [1] and in assay [2] was “inactive” in each case.
As to `CC(C)=CC1C[C@](C)(O)[C@@H]2[C@H]3CCC4[C@@]5(C)CC[C@H](O[C@@H]6OC[C@H](O)[C@H](O[C@@H]7O[C@H](CO[C@@H]8O[C@H](CO)[C@@H](O)[C@H](O)[C@H]8O)[C@@H](O)[C@H](O)[C@H]7O)[C@H]6O[C@@H]6O[C@@H](C)[C@H](O)[C@@H](O)[C@H]6O)C(C)(C)[C@@H]5CC[C@@]4(C)[C@@]34CO[C@@]2(C4)O1` (stereo partly drawn), the viability (% of control) in assay [1] is 74.2% [at 9.25 µM] (inactive). The viability, % of control in assay [2] was 96.9% [at 9.25 µM] (inactive).
Consider `CC(NC(=O)CC(=O)O)c1nc2ccccc2c(=O)[nH]1` (stereo not drawn), for which the Potency entry in assay [1] and in assay [2] was “inactive” throughout.
For `Cn1cc(Nc2cnccc2C(=O)O)c2cccnc21`, the Potency entry in assay [1] and in assay [2] was “inactive” each time.
For `COc1ccc(/C=C/C(=O)O[C@@H]2[C@@H](O)[C@@H](O)[C@H](O[C@H]3[C@@H]4C=CO[C@@H](O[C@@H]5O[C@H](CO)[C@@H](O)[C@H](O)[C@H]5O)[C@@H]4[C@@]4(CO)O[C@@H]34)O[C@H]2C)cc1`, the Potency result in assay [1] and in assay [2] was “inactive” in each case.
Consider `COc1cc([C@H]2OC[C@](O)(Cc3ccc(O[C@@H]4O[C@H](CO)[C@@H](O)[C@H](O)[C@H]4O)c(OC)c3)[C@@H]2CO)ccc1O`, for which the Potency result in assay [1] and in assay [2] was “inactive” throughout.
As to `COc1ccc2cc(-c3cc(-c4cc(Cl)cc(Cl)c4)nn3C(C)c3ccc(C(=O)NCCC(=O)O)cc3)ccc2c1` (stereo not drawn), the Potency in assay [1] is 23.1 µM (active); in assay [2], 25.9 µM (active).
Consider `CC1(C)OC(=O)CC(O)C2(C)C1CC(=O)C1(C)C2C(O)CC2(C)C(c3ccoc3)OC(=O)C3OC321` (stereo not drawn), for which the Potency result in assay [1] and in assay [2] was “inactive” each time.
As to `C=C[C@H]1[C@H](O[C@@H]2O[C@H](CO)[C@@H](O)[C@H](O)[C@H]2O)OC=C(C(=O)OC)[C@H]1C[C@@H]1c2cc(O)c(O)cc2CCN1C(C)=O`, the Potency result in assay [1] and in assay [2] was “inactive” throughout.
As to `C/C(=C\CCC(C)CCO)C(=O)OC1(C)CCC2C(C(=O)O)=COC(OC3OC(CO)C(O)C(O)C3O)C21` (stereo not drawn), the Potency entry in assay [1] and in assay [2] was “inactive” throughout.
Consider `COC(=O)c1ccc(OC)cc1O[C@@H]1O[C@H](CO[C@@H]2OC[C@@H](O)[C@H](O)[C@H]2O)[C@@H](O)[C@H](O)[C@H]1O`, for which the Potency result in assay [1] and in assay [2] was “inactive” in each case.
Regarding `COC(=O)c1ccc(N2CCN(C)CC2)c(NC(=O)c2cccc(OC)c2)c1`, the Potency result in assay [1] and in assay [2] was “inactive” in each case.
For the molecule `OC[C@H]1O[C@@H](OC[C@H]2O[C@@H](OC/C=C/c3ccccc3)[C@H](O)[C@@H](O)[C@@H]2O)[C@@H](O)[C@@H]1O`, the Potency result in assay [1] and in assay [2] was “inactive” in each case.
As for `OCC1=C[C@@H](O)[C@@H]2C=CO[C@@H](O[C@@H]3O[C@H](CO)[C@@H](O)[C@H](O)[C@H]3O)[C@H]12`, the Potency entry in assay [1] and in assay [2] was “inactive” each time.
Consider `COc1ccc(CCc2nc3cc(-c4c(C)noc4C)ccc3n2C[C@H](C)N2CCOCC2)cc1Cl`, for which the Potency in assay [1] was 7.31 µM (active); in assay [2], 5.8 µM (active).
On the same counts, the results for `CC(CCC1C(C(=O)O)=CC(=O)CC1(C)C)O[C@@H]1O[C@H](CO)[C@@H](O)[C@H](O)[C@H]1O` (stereo partly drawn) are “inactive” and “inactive”.
Taken in the same sequence, the figures for `C[C@H]1/C=C/C=C/C=C/C=C/C=C/[C@@H](O)[C@H](C(=O)O)[C@H](O)C[C@H](O)CCC[C@H](O)C[C@H](O)C[C@H](O)[C@@H](C)C(=O)O[C@@H]1C` were “inactive” and “inactive”.
As to `COc1cc(C(=O)OCCCN2CCCN(CCCOC(=O)c3cc(OC)c(OC)c(OC)c3)CC2)cc(OC)c1OC`, the Potency in assay [1] and in assay [2] was 21.1 µM (active) in each case.
As to `CCC(C)C(=O)Oc1cc(C)ccc1C1(COC(=O)C(C)C)CO1` (stereo not drawn), the Potency was 2.86 µM (active) in assay [1] and 2.02 µM (active) in assay [2].
As for `Clc1ccc2c(c1)N=C(N1CCNCC1)c1ccccc1N2`, the Potency in assay [1] and in assay [2] was 20.6 µM (active) throughout.
With `CCN(CC)CCOc1ccc2c(c1)C(=O)c1cc(OCCN(CC)CC)ccc1-2`, the Potency in assay [1] is 13.3 µM (active); in assay [2], 9.44 µM (active).
Regarding `CN1CCN(CCCN2c3ccccc3Sc3ccc(S(=O)(=O)N(C)C)cc32)CC1`, the Potency is 11.9 µM (active) in assay [1] and 10.6 µM (active) in assay [2].
As for `C#C[C@]1(O)CC[C@H]2[C@@H]3CCc4cc(O)ccc4[C@H]3CC[C@@]21C`, the Potency entry was “inactive and 14.8 µM (active)” in assay [1]; “inactive and 7.42 µM (active)” in assay [2].
Regarding `NCC(=O)O`, the Potency entry in assay [1] and in assay [2] was “inactive” each time.
